What follows are sequences tested against SOHLH2 (assay: pooled miR-30 sensor sort-seq; sequence = guide strand). Conditions: shRNA.
Note: reference of the scale not given here.

Sequence	sensor-assay potency score (higher = more potent)
TATATTTCACATAATCAACTGT	0.64
TAGATTGTCAAACTGCGCCCAG	-0.465
TAAGATGTCTATTTTTGCCTGG	0.389
TTCAGTTAAAGCAATATCCATT	-0.431
TTCGCTGTAGGACCTCTGCAGG	-0.848
TTCTCGAACTCTGACAACGAAG	-1.44

The sequences below were run against SORCS2 in the same assay as above. Conditions: shRNA.

Sequence	sensor-assay potency score (higher = more potent)
TTTGGTCACTCGCTCTTGCAGA	-0.75
AAAGAAGATGTAATCGTCCTGC	0.216
TTACTCAACAAGGAGCGGGTGC	-0.482
TTGAGGACAACTTGTAGGGTGG	-0.426
TAGACTTACACTAACATCCCTG	0.646
TTCTTCTTTATATTCCACCAGC	-0.916
TAGAGCTTGCTCTCCTTTGTGT	0.276
TTCTTTATATTCCACCAGCTGT	-1.25
TAGAAATTGTCGATGACGGTGG	0.449
TATTCCTATAGACTTACACTAA	-0.686
TTTTACTCAACAAGGAGCGGGT	-0.478
TTTCCTTTTGAACTTGTAGAGG	-1.02

Each sequence was assayed against SOX21 in the same assay as above. Conditions: shRNA.

Sequence	sensor-assay potency score (higher = more potent)
TTAATCTTCGATAAAATTGCGA	-0.173
TTGAGTCTAAAGTCGACTCAAA	-1.13
TTCTATGTACATACAAACCGGG	-0.494
TCTATGTACATACAAACCGGGC	-1.15
TTAAATTAGAAGGTCACACTAG	0.0223
TAAATTAGAAGGTCACACTAGA	0.55
TAGTAGTTTGTTGTTGTTGTTT	-0.802
TTAACTTTGATATTCGCTCAAA	-0.537
ATGAACAGAGTGATAGTCGGAT	0.0793
TTTGAGTCTAAAGTCGACTCAA	0.154
TAATCTTCGATAAAATTGCGAT	-0.606

Each sequence was assayed against SPAM1 in the same assay as above. Conditions: shRNA.

Sequence	sensor-assay potency score (higher = more potent)
TTTCCTTATACACACTCCTTGC	-0.862
ATACTAACAATGAACATTGTGG	-0.0586
TTGAGGTTCTTCTGTCTCCATG	-1.06
TTTTCCTTATACACACTCCTTG	-0.634
TTTATTTCTACATTGAAGCAAC	-0.796
TTGAATAGCAAAATTATCTGGG	0.668
TCTATCTTTGTAACTTGCCTTC	-0.492
TTTCATTCCACAACCAGCTGAG	0.0511
TAACAATGAACATTGTGGCAGA	-0.131
TATTGTAACACCTTGCCCGGTG	-0.194
TAATTGTCTAGGAGCAAGCAAG	-1.53

Source: the OligoGym collection
